Among the data in the supplement of paper PMC6555819 are PBM binding z-score values, retold here.

The subject of the experiment is VDR:RXRa (NR concentration 270 nM, RXRa partner concentration 90 nM). The experiment is described as follows: PBM binding z-score (relative to random genomic background probes); higher = stronger binding; sequences stand for … in GC…GCGATTGACAGCGTAGAATGAAGG
On the procedure: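 Protein-binding microarray (Agilent 4x180K custom design, double-stranded 60-nt probes: 5' GC cap, 34-nt variable region, 24-nt constant primer region; full probe sequence given). Purified or IVT nuclear receptor:RXRα heterodimers (3:1 NR:RXRα, mostly 270:90 nM) or homodimers were incubated for 1 h in PBS with 2% milk and no ligand, then detected with Alexa488 antibodies. Fluorescence from o1-orientation probes (~5 replicates averaged) was converted to z-scores against 500 random hg19 background probes. Variable regions are seed direct-repeat (DR0–DR5) sites, all their single-nucleotide variants and half-site ablations.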
On to TCATATAGGTAAGAGGTGAAAGTCGGTGTGGTAA, for which the PBM binding z-score was found to be 1.33. As for CTCGAAAGGTCGTGCTCAGGTGTGTATACCAAAC, the figure is 3.31; as for CCTACTGGGCCACGAAAGGTCATTGACTCAGTGA, 4.12; as for TGTCAAAGATCAAAGGTAACGTAAGTATCCACAC, 0.973. On to GTACCAAGGTGAATAGGCCGTTGATGAGTAGGCG, for which the PBM binding z-score is -0.0408. Regarding ATCTCTAGGGAAAGTTCAGTGAAAGATCGATAGA, the PBM binding z-score was 1.12. In turn, TCTTGTAGATCAGCAGGGTAAGAAAGCTGGCCAA registered a PBM binding z-score of 0.195. Turning to ACAGACAGGTGATGAAGGTAACCCAGGCTATCAT, the PBM binding z-score was -0.00497. On to CGAACTAGGTCATACAGGACAGTGAATACATTGA, for which the PBM binding z-score worked out at 3.99. The value for TCTGCTAGTTCAACGATGGTCAGCTAATCTGCTA was 0.196; that for AGAATGAGGTTATACTTAGATCAGGGAAGAAAGT was 1.41; that for TTACCAAGGTGAAGGTCGTTCATCCCTCTGTAGA was 1.74. The sequence CAACCTAGGTCACAGAGGTCAAAGTCCGTGCGTA returned a PBM binding z-score of 8.21.

Sequence AGAACGAGGGCAATTAGTTGATAGCACGGGTGGC showed a PBM binding z-score of 1.13. Sequence CGAACTAGGTCATTGACAGGACAGGGAATAGTAA displayed a PBM binding z-score of 2.12. The value for TAGCCTAAGTCATTGGGCCAGTATAGTACGCATC was -0.202; that for CCGAATGGGGCATAAGGTTACCATAAGCCAGCCC was 0.232; that for AGTCAAAGTTCAGGACGCGGTAACGTAAAGCACG was 2.37. As to CCTCGGAGGACAGAATGTCAGAGCTGTCCGCTTT, the PBM binding z-score is -0.778. For the sequence ATCTCTAGGTAAAGATAGTTCAGTGACTGCAAAT, the PBM binding z-score was 1.05. CCTTACGGGTCACTGACTGGTTATAGCATTTGGA: the PBM binding z-score amounted to 3.11. The sequence TTACCAAGGTGAGCTGAGGTCTTTGATCCAACTC yielded a PBM binding z-score of 0.497. Consider TTACCAAGGTGAAAGTTCGTTGATGCACGCCTTG, for which the PBM binding z-score stood at 2.12. As for GCTAGTTGGTCAGTAAAAGGTCACACTCCGGTCG, the figure is 3.76; as for CCTCGGAGGACAGAAGGTCAGCGCTGTCCGCTTT, 1.22; as for GCGACTGGGGCAAAGCAGGTTACCAGAAGGTTGG, 0.13. CCGACAGGGGCAGAAAGGTTACCATACCATCCGG showed a PBM binding z-score of 1.75. In the case of CGAACTAGGTCAGAACAGGGCAGTGAAGGATGAT, the PBM binding z-score amounted to 0.903. TGAATGAGGTTAGAAGATCAGGGAACGTTGCAAA returned a PBM binding z-score of 0.0983. Regarding CAAACTAGGTCACAGAGGTCAAAGGCCGTGCGTA, the PBM binding z-score turned out to be 8.04. For TCATATAGGTACAAGGTGAAAGTCGGTGTGGTAA, the PBM binding z-score worked out at 1.22. In the case of TTTATTAGTTGAAGGGCAACCGACGAGTCCGTTT, the PBM binding z-score stood at 1.17. In turn, CCTACTGGACCATCAGGTCATTGATATCAACGTT displayed a PBM binding z-score of 2.24.

Turning to TCGAGTAGGTTAGTCGGGGAATTCAGCCAACATA, the PBM binding z-score was -0.318. Sequence CCTTACGGGTCACGAGGTTACAGCACGACGAGCG had a PBM binding z-score of 5.28. On to CCTCGGAGGACAACACGAGGTCAGAGCTGCCAGA, for which the PBM binding z-score amounted to 2.72. On to ATATGTTGGTTACATCCGGGTCATTCAGGCTATG, for which the PBM binding z-score came out at 3.42. For the sequence TCTGCTAGGTCAACGATGGTCAGATAATCTGCTA, the PBM binding z-score is 1.78. In the case of GCTCGGAGGACAGGGTCAGAGCTTTGTCCGTAGA, the PBM binding z-score was 1.08. As for TGAATGAGGTTATAAGGTCAGGGAACGTTGCAAA, the figure is 4.04.
